# ClpP mod: qHTS Assay for Activators of ClpP; 1.9% of 340,000 active; purified B. subtilis ClpP, FRET peptide cleavage, 20 min; Potency, µM (series often up to 57.5 µM), for inactives: top-dose activity change, negative = active; ATP-dependent Clp protease proteolytic subunit (Bacillus subtilis (strain 168)), P80244; active = well fitted falling curve with a large enough effect; inconclusive = small, poorly fitted or top-dose-only effect; inactive = no such curve, though single readings can be large or run the other way; note: potency is the fitted concentration of half-maximal effect; the source files actives as falling curves though it sought activators and does not explain the sign; nearly all actives have a fitted effect of over 65% in size
#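 ClpP 10 microg/mL final, pH 8 Tris/KCl buffer with BSA, glycerol, Tween-20; compound pinned in; FRET-FV substrate; RT 20 min; Ex320/Em430; ΔFRET vs ADEP 5.8 microM, DMSO, no enzyme.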
# hERG WT inh: KCNH2 (human, wildtype) channel inhibition; 0.37% of 340,000 active; U2OS, BacMam KCNH2, thallium flux FluxOr; stronger effect = lower value; Q12809; AID 720551; activity change, % at 1.84 µM;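 active = maximum activity change below -70%; inconclusive = maximum activity change between -70% and -50%; inactive = maximum activity change above -50%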; note: % is set by controls: 0 for no effect and ±100 for the full control effect
#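 U2OS cells transduced with wild-type KCNH2 virus are loaded with FluxOr dye for 45 min, and thallium flux is measured in kinetic reads before and after stimulation buffer. Rate constants are normalized to DMSO controls.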
# KCNH2 3.1 block: KCNH2 3.1 (human) potassium channel inhibition. U2OS KCNH2 3.1, thallium flux FluxOr; stronger effect = lower value. activity change, % (tested at about 1.8 µM). 0.95% of 340,000 active;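 active = maximum activity change below -70%; inconclusive = maximum activity change from -70% to -50%; inactive = maximum activity change above -50%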;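 note: thallium influx rate constant from kinetic fluorescence after stimulation buffer; % is set by controls: 0 for no effect and ±100 for the full control effect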
#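 Thallium flux via FluxOr fluorescence (Red40 quencher, 45 min loading) in U2OS cells virally expressing the KCNH2 3.1 isoform (1.77 x 10^8 /mL virus, overnight at 37 C). Rate constants from 2-min kinetic reads post-stimulation, normalised to positive and negative controls.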
# LDHA block: blocks human lactate dehydrogenase A. activity change, % (values are at about 110 or 230 µM). purified LDHA, NADH/diaphorase-resazurin fluorescence; stronger effect = lower value. AID 1347041. P00338. 0.15% of 480,000 active; in the data active = activity change below about -30%; inconclusive = mostly about -25% to -30%;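 note: plate controls were DMSO wells for no effect and wells without enzyme for full effect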
#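 Human LDH5 at 2 nM final in Tris HCl pH 7.4 with 0.06 mM NADH and 0.2 mM pyruvate, reacted 5 minutes at room temperature. Remaining NADH coupled via diaphorase/resazurin; resorufin fluorescence read at 0 and 20 minutes, normalized to enzyme-free and DMSO wells.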
# Chronic BCR inh: chronic active BCR signaling inhibition. ABC-DLBCL IkBa-CBG/CBR reporter, luminescence ratio, 4 h. Potency, µM (doses to about 46.1 µM), for inactives: top-dose activity change, negative = inhibition, actives largely listed as inhibitors. 0.05% of 340,000 active. AID 493014; active = well fitted inhibition curve with a large enough effect in the signal ratio, with a control signal flat, not every such curve was filed as active; inconclusive = small, poorly fitted or top-dose-only effect, or effect the other way, or a change in a side signal; the % refers to the signal ratio;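 note: potency is the fitted concentration of half-maximal effect; plate controls were basal doxycycline-induced cells for no effect and cells given 10 µM MG132 for full effect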
#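 Cell line TMD8 (human ABC DLBCL), stably expressing tet-inducible CBG68-IkBa fusion and CBR; IMDM/0.5% FBS; cpd up to 46 uM; dox induction, 4 h, 37C/5% CO2; dual luminescence; green/red ratio; MG132 control.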
# 12-LOX inh: blocks human arachidonate 12S-lipoxygenase; AID 1671190; 1.1% of 580,000 active; purified 12hLO, xylenol orange hydroperoxide absorbance; Potency, µM (series often up to 108 µM), for inactives: at the top dose activity change, negative = inhibition, usual class: inhibitors; P18054; active = well fitted inhibition curve with a large enough effect; inconclusive = small, poorly fitted or top-dose-only effect, or another doubt; inactive = no such curve, though single readings can be large or run the other way; note: potency is the fitted concentration of half-maximal effect; % is set by controls: 0 for no effect and ±100 for the full control effect
#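 Purified human 12hLO at 150 nM in 25 mM Hepes, 0.01% Triton X-100, pH 7.0, preincubated 15 min at room temperature with compound. Reaction started with 40 uM arachidonic acid, 30 min at room temperature. Hydroperoxide measured by Fe-xylenol orange, 573/405 nm absorbance ratio.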
# * hit, by the source's call; u = inconclusive; x = no result given. In the library only some 3% were active in any assay of this set; here they are far more common.
SMILES,ClpP mod,hERG WT inh,KCNH2 3.1 block,LDHA block,Chronic BCR inh,12-LOX inh
CC1(C)CC(=O)CC2(C1)NCC(c1ccccc1)c1c2[nH]c2ccccc12 (centres undefined),0%,-75*,-102*,-6,u,-30%
Cc1cc(Cl)ccc1OCc1nnc(SCc2ccc(Cl)c(Cl)c2)n1C,x,x,x,3,x,-16%
O=C(C1CC1)N1CCC2(CC1)CN(c1ccccc1)C2=O,x,x,x,x,x,39%
O=C(NCCc1ccccc1C(F)(F)F)c1cc(COc2ccccc2)on1,1%,-18,-111*,-2,x,-15%
COC(=O)c1ccccc1S(=O)(=O)NC(=O)c1ccccc1,20µM*,-6,6,-2,5%,u
Cc1ccc(CCNC(=O)c2cc(-c3ccncc3)nc3ccccc23)cc1,-4%,-10,-112*,-8,4%,5%
CSc1ccc(S(=O)(=O)NCc2ccc(C)cc2)cc1,1%,41,-78*,2,u,5%
COC(=O)C1=C(C)NC2=C(C(=O)CCC2)C1c1cccs1 (centres undefined),x,x,x,x,u,-1%
COc1cc(NC(=O)c2oc3c(c2C)-c2nn(Cc4cccc(Cl)c4)cc2CC3)cc(OC)c1,20µM*,x,x,2,x,u
O=C(NCCCN1CCOCC1)c1onc(CSc2ccccc2)c1C(=O)NCCCN1CCOCC1,0%,10,10,-7,x,-5%
Cc1ccc(-c2nc(CS(=O)(=O)CC(=O)N3CCc4ccccc43)c(C)o2)cc1,x,x,x,10,x,23%
COCc1ccc(C(=O)N(C)CC2CCCN(CCc3ccc(OC)cc3)C2)o1 (centres undefined),0%,36,-21,-2,0%,-19%
O=C(c1cccs1)N1C[C@@H](O)[C@H](n2cc(C3CC3)nn2)C[C@@H]1c1ccc(Cl)cc1,1%,4,-12,-2,x,u
Cc1ccccc1OCCN1CCC(Cc2ccccc2)CC1,-2%,-9,0,-21,-3%,u
S=C(NCCCN1CCOCC1)N1CCN(c2nc(-c3ccc(Cl)cc3)cs2)CC1,0%,-13,-71*,-2,14%,u
CC(CN1CCCCC1)OC(=O)c1cccc(F)c1 (centres undefined),x,-15,-25,-9,u,56µM*
CC(=O)c1ccc(NC(=O)c2ccc3c(=O)n4c(nc3c2)CCCCC4)cc1,0%,-7,4,0,-8%,1%
CCOC(=O)COc1c(OC)cc(Cl)cc1C1Nc2ccccc2C(=O)N1c1ccc(F)cc1 (centres undefined),32µM*,2,8,-5,u,3%
COc1cc(NC(=S)NC(=O)c2cccs2)ccc1NC(=O)C(C)C,0%,-2,-9,-3,u,7.1µM*
CCN(CC)CCN1C(=O)/C(=C\c2ccc(Cl)c([N+](=O)[O-])c2)SC1=Nc1ccc(OC)cc1,x,-47,-99*,-3,u,u
N#Cc1c(N)n[nH]c1CCCNC(=O)c1cc2ccccc2cc1O,x,x,x,40,x,u
COc1ccc(C(C)(C)C)cc1-c1csc(N)n1,x,x,x,0,x,u
Cc1cccc(NC(=O)C[n+]2cccc(C)c2)c1,1%,-3,7,-7,-2%,-1%
CC1(C)C(=O)OC(c2cccn2-c2ccc([N+](=O)[O-])cc2)C2(CCCCC2)C1=O (centres undefined),1%,-7,-4,-1,0%,-3%
O=C(CCN1C(=O)NC2(CCCC2)C1=O)Nc1ccc(-c2nc3ccccc3s2)cc1,20µM*,-4,-8,-11,-1%,-14%
SMILES,ClpP mod,hERG WT inh,KCNH2 3.1 block,LDHA block,Chronic BCR inh,12-LOX inh
COc1ccc(NS(=O)(=O)c2cc(-c3cnc(C4CC4)o3)ccc2C)cc1,2%,7,-30,4,13µM*,u
COc1ccc(CN2CCN(C(C)C(=O)N(C)Cc3cccc(F)c3)CC2)cc1OC (centres undefined),-1%,15,-48,-34*,-2%,-70%
COc1cccc(SCC(=O)c2ccc3c(c2)NC(=O)CO3)c1,x,x,x,9,x,u
CN(CC(=O)Nc1ccc(Cl)cc1C(F)(F)F)C1CCCc2ccccc21 (centres undefined),x,x,x,13,x,24%
CN(C)CCOc1ccc(C(C)(C)c2ccccc2)cc1,-1%,-10,-2,-38*,u,u
Nc1ccc(/C=C/c2ccc([N+](=O)[O-])cc2)cc1,x,x,x,3,x,-37%
COc1ccc(-c2ocnc2C(=O)Nc2cc(Cl)ccc2OC)cc1,x,x,x,10,x,0%
COc1cccc(/C=N/NC(=S)Nc2cccc(C(=O)O)c2)c1O,-8%,4,5,-47*,u,u
CC(C)Cn1cnc2c1c(=O)n(CC(=O)Nc1ccc3c(c1)OCO3)c(=O)n2Cc1ccccc1,0%,-86*,3,-3,-4%,-55%
CCCNC(C)c1cc2ccccc2o1 (centres undefined),x,x,x,9,x,22%
O=C(O)C1CCCCC1C(=O)Nc1ccccc1Nc1ccccc1 (centres undefined),25µM*,-4,-21,-5,9%,38%
CCCCCOc1ccc(C(=O)Nc2cccc3cccnc23)cc1,x,x,x,1,x,u
O=C(NCCN1CCC(n2c(=O)[nH]c3ccccc32)CC1)c1ccc(Cl)cc1,1%,x,x,-2,x,u
O=[N+]([O-])c1ccc(-c2ccc(S(=O)(=O)NCCN3CCCC3)cc2)cc1,x,6,-90*,-4,7%,3%
Cc1ccc2c(n1)sc1c(N)ncnc12,32µM*,-6,3,-2,u,47%
CCOC(=O)COc1c(OC)cc(Cl)cc1C1Nc2ccccc2C(=O)N1c1cccc(C)c1 (centres undefined),28µM*,4,-8,-2,u,1%
CCCCCCSC1=C(C#N)C(c2ccccc2C)CC(=O)N1 (centres undefined),x,x,x,19,x,u
N#Cc1ccnc(Sc2ccc(Cl)cc2)c1,x,x,x,-3,x,-12%
O=C(CN1C(=O)/C(=C/c2ccco2)SC1=S)Nc1ccc(C(=O)O)c(O)c1,2%,-31,-18,-16,1%,28µM*
Cc1cc(C)cc(C(=O)Nc2ccc3oc(C)nc3c2)c1,x,x,x,6,x,u
Cc1ccccc1NC(=O)Cn1c(C)nc2ccc(N)cc2c1=O,28µM*,-3,0,5,-15%,-8%

# High-throughput results deposited in PubChem BioAssay by National Center for Advancing Translational Sciences (NCATS).
